Data published in the supplement of paper PMC12636033.
± gives the standard deviation of the averaged measurements. The full ranking holds about 33,000 sequences; the median of “E-score (rank enrichment, -0.5 to 0.5)” is about -0.0068, and the highest 2% start at about 0.24. The sample holds the highest values, similar sequences and a random draw of the others, so the mix is not that of the screen.

What follows are sequences tested on muMax20 (Max(13-93) K31hArg/K57hArg, M65Nle) (assay: PBM 8-mer E-score (E-score (rank enrichment, -0.5 to 0.5)); higher = stronger preferential binding).
Experimental: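 Protein binding microarray (universal PBM chip covering all 10-mers in fixed probe flanks) with chemically synthesized human Max(13-93) bHLH-LZ analogs (not full-length Max) bearing noncanonical residues (hArg, Tha, Aib, Nle at 65) and aromatic Cys staples. Read-out per 8-mer (and its reverse complement): E-score (rank-based enrichment, -0.5 to 0.5) and Z-score of median probe intensity.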

| Sequence | PBM 8-mer E-score |
| --- | --- |
| ACAAACGT | 0.0903 ± 0.12 |
| AATGAAAA | 0.13 ± 0.0019 |
| TAATAAAA | 0.246 ± 0.0097 |
| AAGATATC | 0.155 ± 0.027 |
| CACGTGAG | 0.344 ± 0.11 |
| GGCACGAC | 0.0476 ± 0.078 |
| CCGTTAAA | -0.00804 ± 0.013 |
| GGCATGCA | 0.106 ± 0.091 |
| AAAAATAT | 0.229 ± 0.035 |
| GCCCCTGA | -0.179 ± 0.034 |
| CGATGCGA | -0.117 ± 0.088 |
| CGTGAATC | -0.00172 ± 0.048 |
| AACGCATA | 0.0704 ± 0.12 |
| CTCATACC | 0.014 ± 0.025 |
| CACAAAAC | 0.165 ± 0.027 |
| ATCATGAT | 0.289 ± 0.0047 |
| AGGGGTAG | 0.123 ± 0.011 |
| CTGATTAA | 0.0981 ± 0.079 |
| CATAAAAG | 0.138 ± 0.11 |
| AACACATT | 0.0928 ± 0.081 |
| ATATAATG | 0.2202 ± 0.001 |
| ATACGATA | 0.244 ± 0.053 |

| Sequence | PBM 8-mer E-score |
| --- | --- |
| GTAATTTA | 0.0797 ± 0.016 |
| CCACGGGG | -0.281 ± 0.017 |
| GAGTGGCA | -0.0109 ± 0.066 |
| CCACCGCA | -0.117 ± 0.1 |
| AGCGTGAC | 0.117 ± 0.086 |
| AGCATTCC | -0.123 ± 0.17 |
| GATAGAGC | -0.15 ± 0.001 |
| ACTATAGT | 0.243 ± 0.03 |
| AGCATAAA | 0.158 ± 0.013 |
| ATTCTTTC | 0.176 ± 0.02 |
| CAACAGAG | -0.088 ± 0.056 |
| AGTTCACC | -0.068 ± 0.0075 |
| GGAATAGA | 0.0778 ± 0.075 |
| AAACAAAA | 0.211 ± 0.061 |
| ACGTGCGC | 0.241 ± 0.014 |
| ACCACTAG | 0.0698 ± 0.15 |
| TGTTATAA | 0.279 ± 0.056 |
| ACATGAAG | 0.0775 ± 0.23 |
| GACAAATC | 0.0884 ± 0.12 |
| GAAGCTTA | 0.129 ± 0.018 |
| CGTTCGCA | -0.0226 ± 0.0093 |
| CAAACAAA | 0.185 ± 0.03 |

| Sequence | PBM 8-mer E-score |
| --- | --- |
| CGATATAA | 0.267 ± 0.016 |
| ATATGGGG | 0.0664 ± 0.016 |
| TATAGTCA | 0.246 ± 0.027 |
| CGCAGGGA | -0.135 ± 0.074 |
| GATGTATA | 0.103 ± 0.14 |
| ATATATTA | 0.225 ± 0.056 |
| CTAGCGAA | -0.129 ± 0.063 |
| CGCGTGAA | 0.00405 ± 0.02 |
| TGCGAACA | 0.109 ± 0.11 |
| TACTGTGA | 0.0496 ± 0.099 |
| TAAGCTGA | 0.0855 ± 0.056 |
| CGAAGCTA | -0.176 ± 0.022 |
| ATAATATG | 0.169 ± 0.035 |
| AATGTTGA | -0.00564 ± 0.1 |
| CGCGCTAA | -0.0154 ± 0.16 |
| ACGCACAG | -0.11 ± 0.11 |
| TCCGCACA | -0.187 ± 0.04 |
| AAGCGTCC | -0.0322 ± 0.057 |
| AACACGTG | 0.481 ± 0.017 |
| AAATTATT | 0.2538 ± 0.0012 |
| CCTAGTAC | 0.0875 ± 0.082 |
| ATTATTTA | 0.256 ± 0.072 |

| Sequence | PBM 8-mer E-score |
| --- | --- |
| CTTTTATA | 0.184 ± 0.01 |
| AGAGCATA | 0.0465 ± 0.086 |
| TACTATAA | 0.284 ± 0.021 |
| GTATTAGA | 0.213 ± 0.0064 |
| TGTATACA | 0.335 ± 0.051 |
| AAGGGAAG | 0.201 ± 0.074 |
| AATGATAA | 0.11 ± 0.021 |
| GTGCTAGA | 0.0749 ± 0.058 |
| ACCACCGG | -0.2177 ± 0.00071 |
| GCGCGAAC | -0.0762 ± 0.17 |
| ACCACGTC | 0.0772 ± 0.1 |
| CTTGAGTC | -0.0129 ± 0.11 |
| ATGTTACA | 0.239 ± 0.025 |
| GAATGTGA | 0.0628 ± 0.06 |
| CAAGTGGG | 0.0751 ± 0.013 |
| TAAGAACA | 0.239 ± 0.0029 |
| CCAATAAA | 0.266 ± 0.026 |
| CATACATA | 0.163 ± 0.068 |
| ACAAAGAC | 0.226 ± 0.034 |
| ATGTCACG | 0.297 ± 0.063 |
